Measurements reported in PubChem BioAssay (NCI).
About 83,000 compounds went through this panel and 20% of them were active in at least one assay; those are over-represented in the sample as a whole.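 Negative percent growth values reflect cell death: -40 means 40% of the cells present at the start died, and -100 means all died.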 Values without a mark were called inactive. Activity calls are given as the source filed them. How the source made its calls: active means growth percent below 10; inactive means the rest.

Columns and labels:
Test in all cases: NCI-60 one-dose screen, 48 h (100 = growth as untreated, 0 = no growth, -100 = all killed)
Conditions in all cases: 10 µM
[1] = tested on: SK-MEL-2 melanoma
[2] = tested on: EKVX NSCLC
[3] = tested on: SN12C renal
[4] = tested on: UO-31 renal
[5] = tested on: TK-10 renal
[6] = tested on: ACHN renal
[7] = tested on: CAKI-1 renal
[8] = tested on: A498 renal
[9] = tested on: CCRF-CEM leukemia
[10] = tested on: MOLT-4 leukemia

Row | SMILES | growth [1] | growth [2] | growth [3] | growth [4] | growth [5] | growth [6] | growth [7] | growth [8] | growth [9] | growth [10]
1 | C=CCN(CC=C)C(=O)[C@H](CC)[C@@H]1CC[C@@H](C)[C@@H]([C@H](C)[C@@H](O)[C@@H](C)C(=O)[C@H](CC)C2O[C@]3(C=CC(=O)[C@]4(CC[C@@](C)([C@H]5CC[C@](O)(CC)[C@H](C)O5)O4)O3)[C@H](C)C[C@@H]2C)O1 (some centres undefined) | 22.1% | 12.8% | 19.8% | 0.66% (active) | 35.5% | 5.47% (active) | 13.7% | 22.2% | – | –
2 | CC[C@@H](C(=O)[C@@H](C)[C@@H](O)[C@H](C)[C@@H]1O[C@@H]([C@@H](CC)C(=O)O)CC[C@@H]1C)C1O[C@]2(C=CC(=O)[C@]3(CC[C@@](C)([C@H]4CC[C@](O)(CC)[C@H](C)O4)O3)O2)[C@H](C)C[C@@H]1C (some centres undefined) | 40.7% | 38% | 27.6% | 24.3% | 57.7% | 31.6% | 27% | -11.4% (active) | – | –
3 | O=C(N/N=C/c1ccc([N+](=O)[O-])cc1)c1ccccc1Nc1cccc(C(F)(F)F)c1 | 80.9% | 92.4% | 99.5% | 78.4% | 173% | 91% | 76.9% | -6.91% (active) | 91.9% | 109%
4 | O=C1/C=C/[C@@H](O)[C@@H]2C[C@@H](O)C[C@H]2/C=C/CCC[C@H](CCc2ccc(NC(=S)Nc3ccc4c(c3)C(=O)OC43c4ccc(O)cc4Oc4cc(O)ccc43)cc2)O1 | -9.15% (active) | 12.7% | 10.1% | 11% | -21.2% (active) | 14.9% | 22.2% | -29.7% (active) | -2.59% (active) | -8.92% (active)
5 | CCCN1CN2C(=O)N3CN(CCC)CN4C(=S)N(C1)C2C34 (centres undefined) | 102% | 95.2% | 100% | 94.6% | 93.2% | 94.4% | 90.4% | 108% | 94.9% | –
6 | CCC(CC)n1c(C)cc(=O)n1C(CC)CC | 111% | 113% | 105% | 115% | 109% | 101% | 97.6% | 116% | 107% | 103%
7 | COc1ccc(C(=O)CC(CC(=O)c2ccc(OC)cc2)c2c(C)nn(-c3ccccc3)c2Cl)cc1 | 94.3% | 102% | 93.3% | 72.8% | 103% | 90.8% | 85.1% | 80.8% | – | –
8 | COc1ccc(/C(C#N)=C/c2ccccc2OC)cc1 | 15.9% | 64.6% | 47.3% | 52.2% | 53% | 44.1% | 39% | 25.6% | 16.2% | 21.3%
9 | Clc1nc2ccccc2cc1Cn1nnc(Cc2ccccc2)n1 | 58.8% | 36.1% | 70.3% | -81% (active) | 60.9% | 52.2% | 40.5% | – | – | –
10 | CCN(CCCNc1cc2c(c(N)c1S(=O)(=O)O)C(=O)c1ccccc1C2=O)c1ccccc1 | 103% | 103% | 87.4% | 75.2% | 116% | 103% | 95.7% | 103% | 102% | 108%
11 | CC[C@@H]1NC(=O)[C@H]([C@H](O)[C@H](C)C/C=C/c2ccc(CN3C(=O)CCCC3=O)cc2)N(C)C(=O)[C@H](C(C)C)N(C)C(=O)[C@H](CC(C)C)N(C)C(=O)[C@H](CC(C)C)N(C)C(=O)[C@@H](C)NC(=O)[C@H](C)NC(=O)[C@H](CC(C)C)N(C)C(=O)[C@H](C(C)C)NC(=O)[C@H](CC(C)C)N(C)C(=O)CN(C)C1=O | 38.2% | 37.4% | 71.1% | 49.7% | 39.8% | 40.3% | 77.3% | 4.54% (active) | 11.6% | 21.8%
12 | O=C(Cn1cc(CO)nn1)Nc1nc2ccccc2s1 | 107% | 94.1% | 96.5% | 72.6% | 106% | 104% | 88.9% | 118% | 103% | 104%
13 | O=C1/C=C/[C@@H](O)[C@@H]2C[C@@H](O)C[C@H]2/C=C/CCC[C@@H](C(F)(F)F)O1 | 86.3% | 90.4% | 90.3% | 47.6% | 73.7% | 98.3% | 98.4% | 84.8% | 92.2% | 84.7%
14 | Cc1cccc(N=Cc2ccccc2O)c1C | 129% | 93.7% | 89.6% | 105% | 121% | 110% | 92.4% | 106% | 101% | 98.1%
15 | Cc1cc(CCNC=O)c(C)c2c1sc1ccccc12 | 109% | 56.6% | 79.7% | 91.2% | 94.4% | 99.8% | 80.7% | 72.8% | 84% | 94.5%
16 | N#Cc1c(-c2ccc(Cl)cc2)csc1NC(=O)Nc1ccc(Cl)c(C(F)(F)F)c1 | 5.43% (active) | 11.9% | 14.4% | 28.2% | 10.3% | 3.38% (active) | 13.5% | 35.6% | – | –
17 | CC(=O)OC1C=CC(OC(C)=O)O1 (centres undefined) | 88.9% | 99.3% | 89.8% | 59.4% | 102% | 97.9% | 89% | 81.3% | 76.6% | 90%
18 | COc1cc(C2CC(c3cc(Cl)c(C)cc3O)=NN2c2ccc(S(N)(=O)=O)cc2)cc(OC)c1OC (centres undefined) | 37.7% | 16.9% | 13.7% | 4.12% (active) | 15.3% | 3.29% (active) | 11.4% | 43.3% | – | –
19 | OCC1OC(n2cnc3c(NCc4ccco4)ncnc32)C(O)C1O (centres undefined) | 76% | 65.3% | 7.6% (active) | 20.4% | 41.4% | 4.08% (active) | 14.1% | 9.69% (active) | 6.74% (active) | -4.64% (active)
20 | NC(=O)c1cccc(-n2ccc3cc(NC(=O)Nc4ccc(Cl)c(C(F)(F)F)c4)ccc32)n1 | 97.2% | 57.7% | 73.4% | 77.3% | 83.7% | 71.3% | 61% | 56.9% | 62.5% | –
21 | CC(C)c1ccc(C(C)C(=O)N(CC2=C(C(C)c3ccccn3)c3ccccc3C2)C(C)C)cc1 (centres undefined) | 24.1% | 13.6% | 34% | -12.2% (active) | 53.8% | 36.6% | 3.55% (active) | 49.1% | 30.4% | –
22 | O=S(=O)(Oc1ccc(-c2ccc3sccc3c2)cc1)c1ccccc1 | 111% | 95.8% | 97.7% | 97.7% | 99.8% | 112% | 87% | 89.2% | 98.9% | 91.7%
23 | CCOC(=O)c1cocc1C(=O)O | 105% | 103% | 105% | 93.3% | 118% | 111% | 107% | 112% | 74.1% | 86.5%
24 | Cc1cc(Cl)ccc1Nc1nc(C(F)(F)F)ccc1C(=O)N/N=C/c1cccc(O)c1 | 16% | 20.8% | 52.3% | 6.02% (active) | 85.9% | 28.3% | 25.5% | -41.5% (active) | 4.04% (active) | 3.63% (active)
25 | CCN(CC)c1ccc(/C=C2\SC(=O)C(Nc3nnc(-c4cccnc4SCc4ccccc4)o3)C2=O)cc1 (centres undefined) | 33.8% | 55.8% | 61.4% | 53.7% | 44.3% | 51.2% | 41.2% | 9.41% (active) | 50.6% | 61.9%
26 | COc1cc(NC(=O)C2=C(N3CCOCC3)/C(=C/c3ccc(Cl)cc3)CC2)cc(OC)c1OC | 85.4% | 93.4% | 83.4% | 72.8% | 121% | 93.5% | 84.6% | 98.3% | 39.8% | 49.3%
27 | COc1ccc(C(=O)COc2cccc(/C=C3\Cc4ccccc4C3=O)c2)cc1 | 51.8% | 87.8% | 92.7% | 12.1% | 111% | 95.8% | 76.4% | 94.7% | 80.8% | 85.8%
